According to ChEMBL document CHEMBL1157539, “Thousands of chemical starting points for antimalarial lead identification” (Nature, 2010):

Tests used:
Assay type in all cases: functional
Plasmodium falciparum [1] = experiment: GSK_TCMDC: Inhibition of Plasmodium falciparum 3D7 in whole red blood cells, using parasite LDH activity as an index of growth. Test compounds present at 2uM
Plasmodium falciparum [2] = experiment: GSK_TCMDC: Inhibition of Plasmodium falciparum Dd2 in whole red blood cells, using parasite LDH activity as an index of growth. Test compounds present at 2uM
HepG2 = experiment: GSK_TCMDC: Percent inhibition of human HepG2 cell line. Test compounds present at 10uM.

| Compound | Inhibition (Plasmodium falciparum [1]) [%] | Inhibition (Plasmodium falciparum [2]) [%] | Inhibition (HepG2) [%] |
| --- | --- | --- | --- |
| CC(C)CCNCc1ccc(OCc2cccc(C(=O)Nc3ccccc3)c2)c(I)c1.O=C(O)C(F)(F)F | 100 | 59 | 25 |
| COc1nc2c(CCN3CCC(NCc4ccc5c(n4)NC(=O)CO5)CC3)c(Cl)cnc2cc1F.Cl | 99 | 40 | 17 |
| Cc1cccc2nc(-c3cccc(-c4ccc(NC(=O)C(C)CN(C)C)cc4)c3)[nH]c12 (configuration not stated) | 100 | 100 | 29 |
| COc1ccc2nccc([C@@H](O)CN3CCC(CO)(NCc4cc5ccccc5o4)CC3)c2c1.O=C(O)C(=O)O | 85 | 7 | 12 |
| Cc1onc(-c2c(Cl)cccc2Cl)c1C(=O)N1CCc2cc3nccc(N4CCN5CCC[C@H]5C4)c3cc21 | 100 | 58 | 3 |
| Clc1ccccc1/C=C/c1cncnc1Nc1ccc2[nH]c(Cc3ccccc3)nc2c1 | 96 | 26 | 4 |
| O=C(CCc1cccnc1)Nc1cccc(-c2ccc(-c3nc4cc(C(F)(F)F)ccc4[nH]3)s2)c1 | 89 | 13 | 35 |
| CC(C)(C)c1ccc(NC(=O)c2cccc(CN3CCCN(Cc4cccc(C#N)c4)CC3)c2)cc1.O=C(O)C(F)(F)F | 97 | 12 | 39 |
| Cc1ccc(C(=O)Nc2cc(C(F)(F)F)cc(C(F)(F)F)c2)cc1[N+](=O)[O-] | 100 | 61 | 17 |
| O=C(O)C1CC(=O)N(c2ccc(Cl)cc2)C1 (configuration not stated) | 97 | 33 | 51 |
| O=C(O)C(F)(F)F.OCC1CCN(Cc2cccc(-c3cccc(-c4nc5cc(C(F)(F)F)ccc5[nH]4)c3)c2)CC1 | 100 | 100 | 24 |
| NCCNc1ccnc2cc(Cl)ccc12 | 100 | 54 | 9 |
| O=C(NC1CCCCC1)N(Cc1ccc(-c2ccc(CNC3CCCC3)cc2)cc1)C1CCN(Cc2ccccc2)CC1.O=C(O)C(F)(F)F | 99 | 86 | 31 |
| O=C1NC(=S)N/C1=C/C=C/c1ccc([N+](=O)[O-])o1 | 82 | 30 | 7 |
| Nc1ncc(-c2cccc(CCN3CCOCC3)c2)cc1-c1nc2cc(Br)ccc2[nH]1.O=C(O)C(F)(F)F | 100 | 98 | 60 |
| Cc1ccc(O)cc1Nc1ccnc2cc(-c3ccccc3)ccc12.Cl | 100 | 99 | 45 |
| Cc1nc(-c2nc(N3CCOCC3)ncc2-c2ccsc2)sc1C | 89 | 75 | 5 |
| CCc1c(CCNCCCCCCNCCc2ccccc2)ccc(OC)c1OC.Cl | 100 | 3 | 33 |
| CN1N=C2c3ccccc3CCC2C1c1ccc(C#N)cc1 (configuration not stated) | 95 | 85 | 0 |
| Br.COc1ccccc1CCCON1C(=N)N=C(N)NC1(C)C | 95 | 92 | 68 |
| Cc1ccc(NC(=O)c2cn(-c3ccccc3)nc2-c2ccc(F)cc2)cc1[N+](=O)[O-] | 92 | 38 | 6 |
| c1ccc(CNc2nc(NCCN3CCCCC3)nc3ccccc23)cc1 | 87 | 8 | 19 |

| Compound | Inhibition (Plasmodium falciparum [1]) [%] | Inhibition (Plasmodium falciparum [2]) [%] | Inhibition (HepG2) [%] |
| --- | --- | --- | --- |
| COc1ccc2sc(CNCCCNc3cc(=O)c4ccccc4[nH]3)c(Cl)c2c1.Cl | 85 | 42 | 1 |
| CCOC(=O)CCCc1cc(NC2CCN(C)CC2)nc(Nc2ccc(C)cc2)n1 | 90 | 12 | 35 |
| CC(C)(CNCc1ccc(OC(F)(F)F)cc1)c1nc(-c2ccc(Cl)c(O)c2)c(-c2ccncc2)[nH]1.Cl | 100 | 99 | 38 |
| CN1CCC(C(=O)N(Cc2ccc(-c3ccc(CNCCc4ccc(S(C)(=O)=O)cc4)cn3)cc2)Cc2ccc3c(c2)OCO3)CC1.O=C(O)C(F)(F)F | 91 | 51 | 16 |
| N#CC(CC(=O)c1ccc(Cl)cc1)c1cccc(F)c1 (configuration not stated) | 97 | 4 | 5 |
| c1ccc(COc2ccc(COc3ccc(Cn4ccnc4)cc3)cc2)cc1 | 86 | 45 | 9 |
| CN(C)CCN(C)Cc1cccc(-c2ccc3c(Nc4ccc(F)cc4Cl)ccnc3c2)c1 | 100 | 100 | 53 |
| O=C(NC1CCN(c2ccc(F)cc2[N+](=O)[O-])CC1)c1cccs1 | 90 | 91 | 0 |
| Cc1ccc(Nc2nc(C)cc(N3CCN(CCc4ccccc4)CC3)n2)cc1 | 93 | 6 | 6 |
| O=C(O)C(F)(F)F.Oc1ccc(CCCNc2nc(NCc3cccc4ccccc34)nc(N3CCCNCC3)n2)cc1 | 96 | 62 | 98 |
| CN(C)c1ccc(CN2CCC(NC(=O)c3ccc(-c4ccccc4Cl)s3)CC2)cc1.O=C(O)C(F)(F)F | 82 | 27 | 35 |
| c1cncc(CN2CCCN(c3ccc4c(c3)CCN(Cc3ccc(-c5ncc[nH]5)cc3)CC4)CC2)c1 | 99 | 33 | 7 |
| Cc1ccc2c(=NN=Cc3cccc(F)c3)cc(C)[nH]c2c1 | 96 | 66 | 34 |
| O=C(O)C(F)(F)F.c1ccc(CN2CCC(NCc3ccccc3-c3cccc(CNCc4ccc5c(c4)OCO5)c3)CC2)cc1 | 100 | 69 | 37 |
| CC(C)(C)CC(C)(C)c1ccc(O)c(CNC2CCCCC2)c1.Cl | 98 | 99 | 92 |
| CCNc1cc(C(=O)N[C@@H](Cc2ccccc2)[C@H](O)CNC(C)(C)CSCC(C)C)cc(N2CCCC2=O)c1 | 100 | 97 | 0 |
| O=C(OCc1ccccc1)N1CCc2c([nH]c3ccccc23)C1CCC(F)(F)F (configuration not stated) | 94 | 81 | 0 |
| Cl.Clc1ccc(OCCC2CCN(CCCCCCCN3CCC(CCOc4ccc(Cl)c(Cl)c4)CC3)CC2)cc1Cl | 99 | 82 | 100 |
| Cc1cccc2nc(-c3cccc(-c4cccc(NC(=O)c5ccncc5)c4)c3)[nH]c12 | 100 | 78 | 22 |
| CCOc1cc(Br)c(C(C)NC(=O)c2ccccc2)cc1OCC (configuration not stated) | 92 | 10 | 0 |
| COc1c(I)cc(Cc2cnc(N)nc2N)cc1I | 91 | 0 | 5 |
| O=C(CCCCCNC(=O)c1ccc(O)c(-c2ccc(Cl)c(Cl)c2)c1)NCCN1CCCCC1 | 93 | 1 | 0 |

| Compound | Inhibition (Plasmodium falciparum [1]) [%] | Inhibition (Plasmodium falciparum [2]) [%] | Inhibition (HepG2) [%] |
| --- | --- | --- | --- |
| O=C(O)C(F)(F)F.O=c1[nH]ccc2nc(N[C@@H]3CCNC3)nc(Nc3ccc4c(c3)S(=O)(=O)CC4)c12 | 100 | 99 | 0 |
| CN(C)C=Nc1ccc(OCCCCCCOc2ccc(N=CN(C)C)cc2)cc1.Cc1ccc(S(=O)(=O)O)cc1 | 100 | 94 | 26 |
| Cc1cc(N[C@@H](CC(C)C)C(=O)NCCc2ccccc2)nc(NCc2ccccc2C)n1.O=C(O)C(F)(F)F | 93 | 74 | 17 |
| CCNc1cc(C)nc(Nc2ccc(NC(=O)c3ccccc3Cl)cc2)n1 | 100 | 52 | 48 |
| COc1cc2nc(N3CCC(CNC(=O)c4ccc(-c5cccc(C#N)c5)cc4)CC3)nc(N)c2cc1OC | 100 | 100 | 18 |
| O=C(Nc1ccc(N2CCCN(Cc3cccc(F)c3)CC2)cc1)c1ccc(F)cc1.O=C(O)C(F)(F)F | 96 | 95 | 0 |
| OC(CNCc1ccccc1Oc1ccccc1)c1cc(Br)cs1 (configuration not stated) | 94 | 79 | 0 |
| N#Cc1cccc(NC(=O)Nc2ccc(-c3csc(-c4nc5ccccc5[nH]4)c3)cc2)c1 | 100 | 97 | 63 |
| Cc1cc(N(C)CCCN(C)C)nc(Nc2ccc(Br)cc2)n1 | 100 | 84 | 4 |
| Cc1ccc(C)c(CC(=O)N2CCC(n3c(C)nc4ccc(F)cc43)CC2)c1 | 100 | 99 | 0 |
| CCOC(=O)NC1=NC(C)(C)N(OCc2ccc(Cl)c(Cl)c2)C(NC(=O)OCC)=N1 | 98 | 4 | 65 |
| Cc1ccc(CN2CCCN(Cc3cccc(NC(=O)c4ccc(Cl)c(Cl)c4)c3)CC2)cc1.O=C(O)C(F)(F)F | 96 | 18 | 32 |
| Cl.O=C(Nc1ccc2nccc(N3CCN4CCC[C@H]4C3)c2c1)c1ccc(Cl)c(Cl)c1 | 100 | 98 | 18 |
| CCN(CC)CCNC(=O)c1ccc(NC(=O)c2ccc(-c3cc(NC(=O)CC4CCCC4)ccc3C)cc2)cc1 | 99 | 95 | 12 |
| O=C(NC(CCCN1CCC(c2ccccc2)CC1)c1ccc(Cl)c(Cl)c1)c1cc(C(F)(F)F)cc(C(F)(F)F)c1 (configuration not stated) | 92 | 87 | 33 |
| CN(C)CCCNCCS(=O)(=O)c1cccc(Nc2ccc(-c3cccc(N(C)C)c3)cn2)c1 | 98 | 0 | 19 |
| Cc1cc(-c2cccc(CNCc3ccccc3)c2)ccc1S(=O)(=O)NCCN1CCCC1.O=C(O)C(F)(F)F | 98 | 58 | 40 |
| Cc1cccc2nc(-c3cccc(-c4ccc(NC(=O)C5CCN(C)CC5)cc4)c3)[nH]c12 | 100 | 100 | 16 |
| CC1CCC2(CC1)N=C(N)N=C(N)N2OCc1cc2ccccc2c2ccccc12 (configuration not stated) | 97 | 41 | 27 |
| O=C(N/C=N/c1cc([N+](=O)[O-])c(-c2ccncc2)n1-c1ccccc1)c1cccc(O)c1 | 100 | 56 | 2 |
